Records with an inconclusive call do not appear. Entries that show only a call come without a potency. The source made the active and inactive calls. Calls come from the whole dose curve.
Potency is the fitted concentration of half-maximal effect.

The assay can be described thus: qHTS assay for small molecule agonists of the antioxidant response element (ARE) signaling pathway - cell viability counter screen (AID 743203). Note: nearly all actives have a fitted effect of over 55% in size. Conditions: ARE-bla HepG2 viability, CellTiter-Glo luminescence, 16 h; series mostly up to 73.3 µM. From the text:
National Center for Advancing Translational Sciences [NCATS]
NIH Chemical Genomics Center [NCGC]
U.S. Environmental Protection Agency [EPA]
National Institutes of Environmental Health Sciences [NIEHS]
National Toxicology Program [NTP]
U.S. Food and Drug Administration [FDA]
Oxidative stress has been implicated in the pathogenesis of a variety of diseases ranging from cancer to neurodegeneration. The antioxidant response element (ARE) signaling pathway plays an important role in the amelioration of oxidative stress. The CellSensor ARE-bla HepG2 cell line (Invitrogen) can be used for analyzing the Nrf2/antioxidant response signaling pathway. Nrf2 (NF-E2-related factor 2) and Nrf1 are transcription factors that bind to AREs and activate these genes. The CellSensor ARE-bla Hep G2 cell line contains a beta-lactamase reporter gene under control of the Antioxidant Response Element (ARE) stably integrated into HepG2 cells. The activation of the report gene under culture conditions can be detected by fluorescence intensity. This cell line has been used to screen the Tox21 10K compound library to identify agonists that induce oxidative stress. The cytotoxicity of the Tox21 compound library against the ARE-bla cell line was tested in parallel by measuring the cell viability using CellTiter-Glo assay (Promega, Madison, WI) in the same wells.
Tox21 Assay Protocol Summary:
ARE-bla HepG2 cells were dispensed at 2,000 cells/5 ul/well in 1536-well white wall/solid bottom plates using a Multidrop Combi (ThermoFisher Scientific, Waltham, MA) dispenser. After the assay plates were incubated at 37C/5% CO2 for 5 hrs, 23 nL of compounds dissolved in DMSO, positive controls or DMSO only was transferred to the assay plate by a pintool work station (Kalypsys, San Diego, CA). The plates were incubated at 37C/5% CO2 for 16 hrs, followed by addition of 4 ul/well of CellTiter-Glo reagent into the assay plates using a Flying Reagent Dispenser (Aurora Discovery, San Diego, CA). After 30 min incubation at room temperature, the luminescence intensity in the assay plates was measured using a ViewLux (PerkinElmer, Shelton, CT) plate reader.
Background: Quantitative high-throughput screening tests each substance at several concentrations.
`O=[N+]([O-])c1nccn1CO[C@@H](CO)[C@H](O)CO`: the Potency result was “inactive”.
Consider `CC(C)NC[C@@H](O)COc1cccc2ccccc12`, for which the Potency entry is “inactive”.
On to `FC(F)(F)C(Cl)(Cl)Cl`, for which the Potency result is “inactive”.
On to `CC(=O)OC1C2(C)CCC(C2)C1(C)C` (stereo not given), for which the Potency entry was “inactive”.
As for `C[C@]12C(=O)OC(=O)[C@H]1[C@H]1C=C[C@@H]2C1`, the entry is “inactive”; as for `C=CCCC=C`, “inactive”; as for `CN(C)C(=O)NC1(c2ccccc2)CCN(CCC[C@]2(c3ccc(Cl)c(Cl)c3)CCCN(C(=O)c3ccccc3)C2)CC1`, 14.6 µM (active).
For `N#CSCC(=O)O`, the Potency result was “inactive”.
For `CCCNC(C)(C)COC(=O)c1ccccc1` the value was “inactive”; for `Cc1ccsc1C(=CCCN1CCC[C@@H](C(=O)O)C1)c1sccc1C`, “inactive”.
As for `O=C1CCCCC1C1CCCCC1` (stereo not given), the Potency result is “inactive”.
For `COc1cc2c(cc1N)oc1ccccc12` the value was “inactive”; for `NCCC(O)(P(=O)(O)O)P(=O)(O)O`, “inactive”; for `CCCCCCCCOC(=O)CCCCCCCCC(=O)OCCCCCCCC`, “inactive”.
Take `CC(C)Nc1nc(N)nc(Cl)n1`: the Potency entry was “inactive”.
For `CCCCC(=O)O[C@]1(C(=O)CO)[C@H](C)C[C@H]2[C@@H]3CCC4=CC(=O)C=C[C@]4(C)[C@@]3(F)[C@@H](O)C[C@@]21C` the value was “inactive”; for `CCN(CC)CCNC(=O)COc1ccc(Cl)cc1`, “inactive”.
`CC(C)C(=O)OC/C=C/c1ccccc1`: the Potency entry was “inactive”.
As for `CC1(C)O[C@@H]2C[C@H]3[C@@H]4CCC5=CC(=O)CC[C@]5(C)[C@@]4(F)[C@@H](O)C[C@]3(C)[C@]2(C(=O)CCl)O1`, the entry is “inactive”.
Consider `CCCCN1C[C@H](O)[C@@H](O)[C@H](O)[C@H]1CO`, for which the Potency entry is “inactive”.
For `COC(=O)N[C@H](C(=O)N[C@@H](Cc1ccccc1)[C@@H](O)CN(Cc1ccc(-c2ccccn2)cc1)NC(=O)[C@@H](NC(=O)OC)C(C)(C)C)C(C)(C)C` the value was “inactive”; for `NC/C=C/C(=O)O`, “inactive”.
Regarding `O=C(CC(=O)C(F)(F)F)c1ccccc1`, the Potency entry is “inactive”.
Consider `CN1C(=O)CC(c2ccccc2)C1=O` (stereo not given), for which the Potency result was “inactive”.
As to `Cc1c(-c2ccccc2)oc2c(C(=O)OCCN3CCCCC3)cccc2c1=O`, the Potency entry was “inactive”.
For `OCC(CBr)(CBr)CBr` the value was “inactive”.
Consider `CCOC(=O)c1cc(=O)c2c(OCC(COc3cccc4oc(C(=O)OCC)cc(=O)c34)OC(=O)[C@@H](N)CCCCN)cccc2o1`, for which the Potency result is “inactive”.
Consider `O=C(C(Cl)Cl)N1CCOC12CCCCC2`, for which the Potency result is “inactive”.
As for `CCOC(=O)C(Br)c1ccccc1` (stereo not given), the entry is “inactive”; as for `O=S(=O)(O)C(F)(F)F`, “inactive”; as for `CCN(CC)C(=O)N(CC)CC`, “inactive”.
As for `CCCS(=O)c1ccc2nc(NC(=O)OC)[nH]c2c1` (stereo not given), the entry is “inactive”; as for `CCCC(CCC)(C(=O)OCC)C(=O)OCC`, “inactive”.
As for `CCOC(=O)NCCC[Si](OCC)(OCC)OCC`, the entry is “inactive”; as for `CCCCCCn1c(=O)c2c(ncn2C)n(C)c1=O`, “inactive”; as for `CCCCCCCCCC#N`, “inactive”.
As to `COc1nc(C)nc(NC(=O)NS(=O)(=O)c2ccccc2OCCCl)n1`, the Potency result was “inactive”.
As for `C=CCc1cc(OC)c(O)c(C(=O)NCCO)c1`, the entry is “inactive”; as for `CCCCCCC`, “inactive”; as for `Cc1cc(S(=O)(=O)O)c(N)cc1Cl`, “inactive”.

For the origin of these results see PubChem BioAssay (Tox21).
